Results taken from PubChem BioAssay (NCATS).
Activity calls are given as the source filed them. The call rests on the fitted dose curve; in most records, active means well fitted activation curve with a large enough effect; inconclusive means small, poorly fitted or top-dose-only effect; inactive means flat fitted curve, though single readings scatter.

Assay: Cellular Toxicity (caspase-3) HepG2 (AID 654);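 further: cells exposed to compound for 16 hours before reading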
Settings: HepG2 caspase-3 activation, luminescence, 0% = DMSO only, 100% = tamoxifen; series mostly up to 92.2 µM
Source text: NIH Chemical Genomics Center [NCGC]
NIH Molecular Libraries Screening Centers Network [MLSCN]
National Institutes of Environmental Health Sciences [NIEHS]
National Toxicology Program [NTP]
We have developed a 1536-well cell-based assay for quantitative high throughput screening (qHTS) against a number of cell lines to determine in vitro caspase 3/7 of small molecules. This particular assay uses the HepG2 cell line which is derived from human hepatocellular carcinoma.
NCGC Assay Protocol Summary:
The Caspase-Glo 3/7 assay (Promega) is a homogeneous method to measure caspase-3 and caspase-7 activities in cultured cells. The quantitation of caspase 3/7 activity is based on the cleavage of a peptide-aminoluciferin substrate. After caspase cleaves the substrate the free aminoluciferin is liberated and serves as the substrate of luciferase, which generates the light. The luminescent signal is proportional to amount of caspase 3/7 activity present.
Using the Caspase-Glo 3/7 assay, the amount of caspase 3/7 activity was measured in the HepG2 cell line with complete culture medium following compound treatment for 16 hours. The assay was performed in opaque white 1536-well plates. In the screen, tamoxifen and doxorubicin were used as positive controls. Library compounds were measured for their ability to cause the activation of caspase 3/7 in the cell line, as reflected by an increase in luminescence signal, in a concentration-dependent manner. Data were normalized to the controls for basal activity (DMSO only) and 100% stimulation (100 uM tamoxifen). AC50 values were determined from concentration-response data modeled with the standard Hill equation.
qHTS protocol for caspase 3/7 assay in HepG2 cells
[Step] [Parameter] [Value] [Description]
1. Reagent; 5 uL; 1500 HepG2 cells/well
2. Time; 5 hr; 37 °C incubation
4. Controls; 23 nL; Tamoxifen 0.23 uM to 100 uM & Doxorubicin 7.0 pM to 100 uM
5. Time; 16 hr; 37 °C incubation
6. Reagent; 5 uL; Caspase-Glo 3/7 reagent
7. Time; 20 min; Room Temperature
8. Detection; Luminescence; Viewlux plate reader
Keywords: caspase 3/7, apoptosis, HepG2 cell line, luminescence, NTPHTS, NTPHTS_NCGC, NIEHS, EPA, DSSTox, MLSMR, MLSCN, NIH Roadmap, qHTS, NCGC

Compound	outcome
Clc1ccc(C(c2ccc(Cl)cc2)C(Cl)Cl)cc1	inactive
CCCCCCCCn1sccc1=O	inactive
CN(C)c1ccc(N=O)cc1	inactive
FC(F)(F)c1ccc(Cl)cc1	inactive
CC(=O)[O-].CC(=O)[O-].O.O.[Cd+2]	inactive
C[C@@H]1CC[C@@]2(OC1)O[C@H]1[C@@H](O)[C@H]3[C@@H]4CC[C@H]5C[C@@H](O[C@@H]6O[C@H](CO)[C@H](O[C@@H]7O[C@H](CO)[C@@H](O)[C@H](O[C@@H]8OC[C@@H](O)[C@H](O)[C@H]8O)[C@H]7O[C@@H]7O[C@H](CO)[C@@H](O)[C@H](O[C@@H]8O[C@H](CO)[C@@H](O)[C@H](O)[C@H]8O)[C@H]7O)[C@H](O)[C@H]6O)[C@H](O)C[C@]5(C)[C@H]4CC[C@]3(C)[C@H]1[C@@H]2C	inactive
ClC1=C(Cl)C2(Cl)C3C(Cl)C(Cl)CC3C1(Cl)C2(Cl)Cl (configuration not stated)	inactive
[Cd+2].[Cl-].[Cl-]	inactive
C#CCO	inactive
O=C(O)C1C(C(=O)O)C2(Cl)C(Cl)=C(Cl)C1(Cl)C2(Cl)Cl (configuration not stated)	inactive
[CH3][Hg][Cl]	inactive
Nc1ccccc1C(=O)OCCc1ccccc1	inactive
O=C(CCl)c1ccccc1	inactive
c1ccc2cc3c(cc2c1)-c1cccc2cccc-3c12	inactive
OC(c1ccc(Cl)cc1)(c1ccc(Cl)cc1)C(Cl)(Cl)Cl	inactive
N#CC(Cl)Cl	inactive
O=[N+]([O-])C(Br)Br	inactive
COP(=O)(OC)O/C(=C\Cl)c1cc(Cl)c(Cl)cc1Cl	inactive
CC(C)CC(C)Nc1ccc(Nc2ccccc2)cc1 (configuration not stated)	inactive
Oc1c(Br)c(Br)c(Br)c(Br)c1Br	inactive
N#CSCSC#N	inactive
C(=NC1CCCCC1)=NC1CCCCC1	inactive
